Test results reported in the supplement of paper PMC10849652.
Of roughly 7,900 targets only a part is listed; those with a hit were picked by preference. About 0.6% of all pairs of compound and target were hits. Values without a mark were called inactive.

Columns and labels:
Test in all cases: log2 fold change, soluble protein after heating vs DMSO (PISA); higher = thermal stabilisation; K562 cells, 10 uM, 30 min; active = over 0.2 and 3.5 SD of the protein, either way, in both replicates (recomputed)
saracatinib = compound: CN1CCN(CCOc2cc(OC3CCOCC3)c3c(Nc4c(Cl)ccc5c4OCO5)ncnc3c2)CC1 [saracatinib]
Summary of the method: (§1)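 Thermal stability values are relative to control samples and come from duplicates. They are expressed as log2 fold changes. For measurement, K562 cells (2×10^6 cells/mL) received 10 μM compound for 30 min, and aliquots were heated for 3 min over 48°C-58°C, pooled, and extracted at 4°C in PBS with 0.5% NP-40. Soluble protein, the supernatant after 21,000xg for 90 min, was quantified by TMTpro 16plex LC-MS/MS with equalised channel sums.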

sotrastaurin = compound: CN1CCN(c2nc(C3=C(c4c[nH]c5ccccc45)C(=O)NC3=O)c3ccccc3n2)CC1 [sotrastaurin]
Summary of the method: as §1

alvocidib = compound: CN1CC[C@H](c2c(O)cc(O)c3c(=O)cc(-c4ccccc4Cl)oc23)[C@H](O)C1 [alvocidib]
Summary of the method: as §1

Tubastatin A = compound: CN1CCc2c(c3ccccc3n2Cc2ccc(C(=O)NO)cc2)C1 [Tubastatin A]
Summary of the method: as §1

[1] = compound: CNC(=O)C1=CC=CC=C1NC2=NC(=NC=C2Cl)NC3=C(C=C(C=C3)N4CCOCC4)OC
Summary of the method: as §1

defactinib = compound: CNC(=O)c1ccc(Nc2ncc(C(F)(F)F)c(NCc3nccnc3N(C)S(C)(=O)=O)n2)cc1 [defactinib]
Summary of the method: as §1

rucaparib = compound: CNCc1ccc(-c2[nH]c3cc(F)cc4c3c2CCNC4=O)cc1 [rucaparib]
Summary of the method: as §1

[2] = compound: CNc1nc(-c2ccc3c(N)n[nH]c3c2)cc(N2C[C@@H](C(=O)NC3CCCCC3)CC[C@H]2C)n1
Summary of the method: as §1

encorafenib = compound: COC(=O)N[C@@H](C)CNc1nccc(-c2cn(C(C)C)nc2-c2cc(Cl)cc(NS(C)(=O)=O)c2F)n1 [encorafenib]
Summary of the method: as §1

[3] = compound: COC(=O)[C@H](CCSC)NC(=O)C1=C(C=C(C=C1)NC[C@H](CS)N)C2=CC=CC=C2
Summary of the method: as §1

[4] = compound: COC1=CC=C(C=C1)CN2C=CC3=C2C=C(C=C3)C(=O)NO
Summary of the method: as §1

filanesib = compound: CON(C)C(=O)N1N=C(c2cc(F)ccc2F)S[C@@]1(CCCN)c1ccccc1 [filanesib]
Summary of the method: as §1

zotarolimus = compound: CO[C@H]1C[C@@H]2CC[C@@H](C)[C@@](O)(O2)C(=O)C(=O)N2CCCC[C@H]2C(=O)O[C@H]([C@H](C)C[C@@H]2CC[C@H](n3cnnn3)[C@H](OC)C2)CC(=O)[C@H](C)/C=C(\C)[C@@H](O)[C@@H](OC)C(=O)[C@H](C)C[C@H](C)/C=C/C=C/C=C/1C [zotarolimus]
Summary of the method: as §1

idasanutlin = compound: COc1cc(C(=O)O)ccc1NC(=O)[C@@H]1N[C@@H](CC(C)(C)C)[C@](C#N)(c2ccc(Cl)cc2F)[C@H]1c1cccc(Cl)c1F [idasanutlin]
Summary of the method: as §1

alisertib = compound: COc1cc(Nc2ncc3c(n2)-c2ccc(Cl)cc2C(c2c(F)cccc2OC)=NC3)ccc1C(=O)O [alisertib]
Summary of the method: as §1

[5] = compound: COc1cc2nc(-c3cc(F)ccc3O)nc(N[C@@H]3CNC[C@H]3C(C)(C)O)c2cc1OC
Summary of the method: as §1

gefitinib = compound: COc1cc2ncnc(Nc3ccc(F)c(Cl)c3)c2cc1OCCCN1CCOCC1 [gefitinib]
Summary of the method: as §1

[6] = compound: COc1cccc2cc(-c3nc([C@H]4CC[C@H](C(=O)O)CC4)n4ncnc(N)c34)[nH]c12
Summary of the method: as §1

lapatinib = compound: CS(=O)(=O)CCNCc1ccc(-c2ccc3ncnc(Nc4ccc(OCc5cccc(F)c5)c(Cl)c4)c3c2)o1 [lapatinib]
Summary of the method: as §1

pictilisib = compound: CS(=O)(=O)N1CCN(Cc2cc3nc(-c4cccc5[nH]ncc45)nc(N4CCOCC4)c3s2)CC1 [pictilisib]
Summary of the method: as §1

Sequence of UniProt Q9UEY8 (Q9UEY8 whole entry, looked up): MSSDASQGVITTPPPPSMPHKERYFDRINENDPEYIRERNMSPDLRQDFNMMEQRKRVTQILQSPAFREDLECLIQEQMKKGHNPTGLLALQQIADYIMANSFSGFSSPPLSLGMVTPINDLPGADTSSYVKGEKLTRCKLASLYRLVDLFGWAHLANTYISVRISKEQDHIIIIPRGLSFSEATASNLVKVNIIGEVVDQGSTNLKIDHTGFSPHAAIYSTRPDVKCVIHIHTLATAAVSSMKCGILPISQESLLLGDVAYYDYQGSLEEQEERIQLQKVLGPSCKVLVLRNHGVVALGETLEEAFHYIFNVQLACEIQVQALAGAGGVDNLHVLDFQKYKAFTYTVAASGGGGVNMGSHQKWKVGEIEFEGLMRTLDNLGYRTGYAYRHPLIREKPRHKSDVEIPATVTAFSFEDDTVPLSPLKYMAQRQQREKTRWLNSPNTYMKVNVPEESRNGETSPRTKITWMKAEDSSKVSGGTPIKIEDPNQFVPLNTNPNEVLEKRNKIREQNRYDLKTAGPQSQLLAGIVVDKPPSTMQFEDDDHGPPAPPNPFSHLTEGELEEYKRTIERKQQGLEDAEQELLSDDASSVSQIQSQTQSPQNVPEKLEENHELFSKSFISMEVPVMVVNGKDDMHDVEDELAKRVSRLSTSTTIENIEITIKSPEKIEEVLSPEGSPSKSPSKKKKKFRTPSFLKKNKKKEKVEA
Sequence of UniProt Q9Y312 (Q9Y312 whole entry, looked up): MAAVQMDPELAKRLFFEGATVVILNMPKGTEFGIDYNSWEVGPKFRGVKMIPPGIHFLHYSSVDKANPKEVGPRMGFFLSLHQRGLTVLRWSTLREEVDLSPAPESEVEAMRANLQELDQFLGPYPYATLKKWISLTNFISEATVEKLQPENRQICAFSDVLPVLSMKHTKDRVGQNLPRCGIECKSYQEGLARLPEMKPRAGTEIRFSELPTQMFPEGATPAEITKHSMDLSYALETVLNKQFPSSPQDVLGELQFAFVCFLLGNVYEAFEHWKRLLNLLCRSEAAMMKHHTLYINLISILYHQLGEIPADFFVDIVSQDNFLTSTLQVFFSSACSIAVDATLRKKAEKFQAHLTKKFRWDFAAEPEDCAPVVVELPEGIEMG
Sequence of UniProt P33121 (P33121 whole entry, looked up): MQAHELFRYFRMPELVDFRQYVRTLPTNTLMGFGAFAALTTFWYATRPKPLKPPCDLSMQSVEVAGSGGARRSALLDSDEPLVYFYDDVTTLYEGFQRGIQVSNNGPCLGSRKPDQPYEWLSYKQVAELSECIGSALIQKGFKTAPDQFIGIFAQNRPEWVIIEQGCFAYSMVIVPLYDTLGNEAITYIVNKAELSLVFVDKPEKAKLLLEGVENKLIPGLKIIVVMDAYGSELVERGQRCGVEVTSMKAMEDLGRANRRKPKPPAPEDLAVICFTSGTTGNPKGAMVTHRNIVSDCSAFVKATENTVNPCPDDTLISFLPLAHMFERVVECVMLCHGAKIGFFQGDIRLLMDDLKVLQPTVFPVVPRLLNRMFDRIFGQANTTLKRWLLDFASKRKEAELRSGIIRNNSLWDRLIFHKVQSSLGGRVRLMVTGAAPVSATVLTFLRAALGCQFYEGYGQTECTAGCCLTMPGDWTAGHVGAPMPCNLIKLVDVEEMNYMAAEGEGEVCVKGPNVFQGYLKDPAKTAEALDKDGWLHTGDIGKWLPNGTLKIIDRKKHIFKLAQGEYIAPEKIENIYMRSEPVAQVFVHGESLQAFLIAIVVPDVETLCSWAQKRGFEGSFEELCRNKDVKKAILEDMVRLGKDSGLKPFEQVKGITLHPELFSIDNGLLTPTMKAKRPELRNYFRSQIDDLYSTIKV
Sequence of UniProt Q9Y487 (Q9Y487 whole entry, looked up): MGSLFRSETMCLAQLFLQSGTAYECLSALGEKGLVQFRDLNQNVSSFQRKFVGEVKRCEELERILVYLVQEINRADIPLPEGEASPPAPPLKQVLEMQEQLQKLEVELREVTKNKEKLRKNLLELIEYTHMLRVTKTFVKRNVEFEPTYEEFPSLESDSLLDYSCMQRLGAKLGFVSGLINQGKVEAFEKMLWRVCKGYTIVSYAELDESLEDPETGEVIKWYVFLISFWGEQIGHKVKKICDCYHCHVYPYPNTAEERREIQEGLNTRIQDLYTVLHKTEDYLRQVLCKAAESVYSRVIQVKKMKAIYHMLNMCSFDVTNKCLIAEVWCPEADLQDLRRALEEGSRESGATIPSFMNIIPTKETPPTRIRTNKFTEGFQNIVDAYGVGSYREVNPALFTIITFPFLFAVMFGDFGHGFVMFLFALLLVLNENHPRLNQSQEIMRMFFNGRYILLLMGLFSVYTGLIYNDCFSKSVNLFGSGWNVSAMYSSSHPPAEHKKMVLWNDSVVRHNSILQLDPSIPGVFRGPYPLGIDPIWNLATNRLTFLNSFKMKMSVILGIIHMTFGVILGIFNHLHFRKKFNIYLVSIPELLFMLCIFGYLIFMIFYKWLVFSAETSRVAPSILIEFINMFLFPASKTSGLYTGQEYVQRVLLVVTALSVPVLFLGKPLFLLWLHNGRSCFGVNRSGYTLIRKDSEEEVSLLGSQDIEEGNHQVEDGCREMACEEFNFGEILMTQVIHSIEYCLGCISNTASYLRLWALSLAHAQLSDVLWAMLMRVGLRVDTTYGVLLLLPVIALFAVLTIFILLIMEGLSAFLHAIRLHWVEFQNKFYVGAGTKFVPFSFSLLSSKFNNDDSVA
Sequence of UniProt Q9NUQ2 (Q9NUQ2 whole entry, looked up): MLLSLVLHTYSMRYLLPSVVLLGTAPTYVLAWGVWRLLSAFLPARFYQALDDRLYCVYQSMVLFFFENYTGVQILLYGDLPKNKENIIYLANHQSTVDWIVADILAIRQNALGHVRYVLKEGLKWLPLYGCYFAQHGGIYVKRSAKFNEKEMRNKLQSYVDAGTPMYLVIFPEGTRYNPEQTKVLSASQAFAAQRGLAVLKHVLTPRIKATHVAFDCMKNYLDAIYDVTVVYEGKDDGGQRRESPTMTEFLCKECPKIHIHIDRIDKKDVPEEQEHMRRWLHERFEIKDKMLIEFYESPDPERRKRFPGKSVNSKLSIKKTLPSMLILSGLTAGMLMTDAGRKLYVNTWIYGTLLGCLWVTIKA
Sequence of UniProt P24666 (P24666 whole entry, looked up): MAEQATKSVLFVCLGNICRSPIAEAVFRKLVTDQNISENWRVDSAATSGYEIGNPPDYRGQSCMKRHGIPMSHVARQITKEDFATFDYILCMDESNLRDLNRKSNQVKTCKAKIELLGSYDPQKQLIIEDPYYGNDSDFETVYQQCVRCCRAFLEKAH
Sequence of UniProt P52895 (P52895 whole entry, looked up): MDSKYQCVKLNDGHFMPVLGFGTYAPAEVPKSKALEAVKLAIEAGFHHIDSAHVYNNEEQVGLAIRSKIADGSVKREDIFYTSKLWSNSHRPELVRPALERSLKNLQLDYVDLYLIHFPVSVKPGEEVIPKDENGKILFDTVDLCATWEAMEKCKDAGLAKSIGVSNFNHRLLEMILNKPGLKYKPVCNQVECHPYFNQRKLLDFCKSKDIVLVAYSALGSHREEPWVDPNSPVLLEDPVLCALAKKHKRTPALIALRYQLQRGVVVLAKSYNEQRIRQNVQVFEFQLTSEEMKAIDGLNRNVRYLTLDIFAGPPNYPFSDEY
Sequence of UniProt Q96BI3 (Q96BI3 whole entry, looked up): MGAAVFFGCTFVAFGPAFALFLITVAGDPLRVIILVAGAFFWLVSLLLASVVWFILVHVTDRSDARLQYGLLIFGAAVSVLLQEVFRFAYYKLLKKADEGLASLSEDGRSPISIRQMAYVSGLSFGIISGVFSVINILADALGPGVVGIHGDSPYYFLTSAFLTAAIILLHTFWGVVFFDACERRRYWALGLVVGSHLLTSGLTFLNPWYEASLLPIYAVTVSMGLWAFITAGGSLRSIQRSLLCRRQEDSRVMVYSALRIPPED
Sequence of UniProt O00170 (O00170 whole entry, looked up): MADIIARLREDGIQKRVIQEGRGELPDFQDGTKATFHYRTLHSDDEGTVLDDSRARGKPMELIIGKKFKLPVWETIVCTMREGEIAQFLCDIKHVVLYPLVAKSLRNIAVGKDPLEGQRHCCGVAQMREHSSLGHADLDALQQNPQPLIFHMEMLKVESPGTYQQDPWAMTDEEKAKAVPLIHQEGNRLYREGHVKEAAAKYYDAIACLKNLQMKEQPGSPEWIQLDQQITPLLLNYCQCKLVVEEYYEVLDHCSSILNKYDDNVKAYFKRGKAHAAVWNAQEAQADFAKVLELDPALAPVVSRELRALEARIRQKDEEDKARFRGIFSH
Sequence of UniProt P08243 (P08243 whole entry, looked up): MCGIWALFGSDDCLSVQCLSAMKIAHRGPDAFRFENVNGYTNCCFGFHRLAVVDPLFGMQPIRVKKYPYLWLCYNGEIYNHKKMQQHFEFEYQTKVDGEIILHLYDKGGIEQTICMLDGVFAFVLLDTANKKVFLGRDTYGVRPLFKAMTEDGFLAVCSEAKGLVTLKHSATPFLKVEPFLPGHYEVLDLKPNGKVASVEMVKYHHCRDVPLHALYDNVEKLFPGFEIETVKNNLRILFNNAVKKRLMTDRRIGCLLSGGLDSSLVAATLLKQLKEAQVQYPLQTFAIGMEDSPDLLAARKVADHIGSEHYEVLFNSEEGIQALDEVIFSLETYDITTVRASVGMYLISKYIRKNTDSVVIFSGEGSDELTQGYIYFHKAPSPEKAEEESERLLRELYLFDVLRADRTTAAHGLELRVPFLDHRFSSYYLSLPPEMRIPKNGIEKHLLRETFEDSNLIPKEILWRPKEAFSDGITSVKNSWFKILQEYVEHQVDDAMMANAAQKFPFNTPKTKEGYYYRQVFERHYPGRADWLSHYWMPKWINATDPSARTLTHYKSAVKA
Sequence of UniProt P30043 (P30043 whole entry, looked up): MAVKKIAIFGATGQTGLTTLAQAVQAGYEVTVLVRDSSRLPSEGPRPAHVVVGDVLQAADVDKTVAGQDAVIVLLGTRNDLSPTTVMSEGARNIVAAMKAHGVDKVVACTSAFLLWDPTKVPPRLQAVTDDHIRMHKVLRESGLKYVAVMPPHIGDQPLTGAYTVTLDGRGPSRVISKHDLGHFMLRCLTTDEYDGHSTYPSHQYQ

Target	log2 fold change (saracatinib)	log2 fold change (sotrastaurin)	log2 fold change (alvocidib)	log2 fold change (Tubastatin A)	log2 fold change [1]	log2 fold change (defactinib)	log2 fold change (rucaparib)	log2 fold change [2]	log2 fold change (encorafenib)	log2 fold change [3]	log2 fold change [4]	log2 fold change (filanesib)	log2 fold change (zotarolimus)	log2 fold change (idasanutlin)	log2 fold change (alisertib)	log2 fold change [5]	log2 fold change (gefitinib)	log2 fold change [6]	log2 fold change (lapatinib)	log2 fold change (pictilisib)
ACP1 isoform 2 (UniProt P24666)	-0.175	-0.11	0.013	0.111	0.038	-0.047	0.019	0.059	0.064	0.024	0.029	0.095	0.009	0.028	0.094	0.036	0.045	-0.077	0.014	0.055
ACADVL isoform 3 (UniProt P49748)	0.027	0.056	-0.031	-0.028	-0.022	-0.011	-0.007	0.008	-0.021	-0.001	0	-0.069	0.019	-0.04	-0.031	-0.089	-0.019	0.025	-0.12	0.093
ATP1A4 (UniProt Q13733)	0.066	-0.088	0.015	-0.017	0.151	0.033	-0.076	-0.108	0.021	0.118	0.042	0.006	0.006	0.063	-0.083	0.003	0.057	-0.024	-0.01	0.016
ALKBH5 (UniProt Q6P6C2)	-0.006	-0.044	0.092	0.118	-0.185	0.021	0.11	0.035	-0.048	0.003	0.124	0.001	-0.067	0.016	-0.12	0.044	0.023	-0.138	-0.008	0.094
ADH5 (UniProt P11766)	0.04	0.03	0.011	-0.025	-0.025	-0.014	-0.066	-0.025	-0.006	0.002	-0.002	-0.053	0.008	-0.037	-0.039	0.011	-0.007	0.058	-0.03	0
ADD1 isoform 3 (UniProt P35611)	0.095	-0.031	-0.088	-0.002	0.008	-0.039	-0.018	0	-0.024	0.031	0.071	0.013	-0.025	0.014	-0.059	-0.009	0.007	0.066	0.015	-0.004
ADD3 (UniProt Q9UEY8)	0.032	-0.087	-0.068	-0.02	-0.005	-0.018	-0.013	-0.039	-0.003	0.045	0.018	0.059	-0.074	0.02	-0.063	0.057	0.021	0.063	-0.006	0.075
ATP6V0A1 isoform 3 (UniProt Q93050)	-0.253	-0.236	0.06	0.089	-0.052	0.125	0.154	0.032	0.196	-0.02	0.021	-0.105	0.073	0.112	0.027	-0.298	-0.18	-0.21	0.033	-0.284
AAR2 (UniProt Q9Y312)	0.06	-0.017	-0.026	-0.027	-0.049	0.063	0.17	-0.069	-0.029	-0.015	0.022	0.111	0.042	0.002	-0.129	0.104	0.075	0.058	-0.005	-0.082
ACSL1 (UniProt P33121)	0	0.029	-0.083	-0.075	-0.003	-0.025	-0.021	-0.025	0.031	0.042	-0.014	-0.08	0.038	-0.017	0.015	-0.261	0.024	0.024	0.017	0.041
AKR1C2 (UniProt P52895)	-0.108	-0.009	0.08	0.111	0.052	0.146	0.146	0.047	0.094	-0.06	0.706 (active)	0.259	0.097	-0.015	-0.012	-0.013	0.044	-0.012	0.068	0.165
ABHD16A (UniProt O95870)	0.01	0.214	-0.033	0.004	0.031	-0.065	-0.017	0.162	-0.05	0.031	0.051	0.067	0.204	-0.042	-0.049	0.347 (active)	0.158	-0.039	0.235	0.018
AGPAT5 (UniProt Q9NUQ2)	0.016	0.08	-0.085	-0.075	-0.021	0.011	0.012	0.083	-0.011	-0.019	-0.043	-0.153	0	-0.044	0.113	-0.111	0.018	0.071	0.119	0.062
ATP1A1 (UniProt P05023)	0.046	0.039	-0.034	-0.026	-0.026	-0.024	-0.009	0.011	-0.001	0.014	0.09	0.013	0.002	0.004	-0.092	0.032	0.03	0.054	-0.019	-0.023
BAIAP2 (UniProt Q9UQB8)	0.009	-0.016	-0.017	0.036	-0.103	-0.097	0.014	-0.017	0.006	-0.022	0.014	-0.029	-0.016	-0.003	0.008	-0.131	-0.026	-0.024	0.036	0
ASNS (UniProt P08243)	0.041	0.016	-0.013	-0.002	-0.036	-0.018	-0.017	-0.015	-0.009	-0.001	0.027	-0.073	-0.002	-0.021	-0.027	0.02	-0.032	0.034	-0.017	0.019
APH1A (UniProt Q96BI3)	0.025	0.131	0.073	0.097	-0.047	-0.089	0.002	-0.01	0	-0.111	0.101	-0.039	-0.062	0.005	-0.228	-0.236	0.043	0.059	0.091	0.013
APPL1 (UniProt Q9UKG1)	0.029	-0.004	-0.179	0.002	0.027	0.037	-0.095	-0.03	0.03	-0.029	-0.024	0.069	0.018	-0.076	-0.001	0.079	-0.106	-0.023	-0.025	0.033
AIP (UniProt O00170)	0.009	-0.038	-0.079	0.034	0.028	-0.068	-0.015	-0.046	0.065	-0.025	0.06	-0.041	0.021	-0.019	-0.046	0.054	-0.002	-0.019	-0.019	0.015
BLVRB (UniProt P30043)	0.101	-0.047	-0.083	-0.002	0.058	-0.045	0.043	0.061	-0.007	-0.003	0.113	-0.073	0.024	-0.045	-0.07	0.045	0.061	0.015	0.071	0.037
ARFGAP2 (UniProt Q8N6H7)	0.037	-0.051	-0.083	0.03	0.025	-0.023	0.017	0.017	0.05	-0.02	-0.067	0.024	-0.005	-0.029	-0.058	0.156	-0.004	-0.064	-0.001	0.013
ACSL4 (UniProt O60488)	-0.128	-0.086	0.033	0.071	0.05	-0.041	0.069	0.043	0.094	-0.024	0.09	-0.071	-0.058	-0.113	-0.006	-0.105	0.075	-0.053	0.052	0.052
ATP6V0A2 (UniProt Q9Y487)	-0.009	-0.07	0.036	0.061	-0.003	0.019	-0.003	-0.021	0.043	-0.039	-0.029	-0.083	0.011	0.004	-0.082	-0.07	-0.058	-0.056	0.016	-0.071
AKAP8L (UniProt Q9ULX6)	-0.127	-0.203	-0.21	0.055	-0.097	-0.477 (active)	-0.008	0.027	0.025	0.049	0.032	0.064	0.097	0.205	0.041	-0.212	0.008	0.001	0.034	0.019
